Screens (PubChem)
mHtt clearance = clearance of mutant huntingtin inclusions, primary screen, imaging, HeLa Exon1htt(103Q)mCFP, confocal imaging | inhibition, % at 1.5 µM | hit rate 0.42% among 47,000 | aggregate imaging; zero = plate's median compound well | AID 853, 2007;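 active means inhibition of aggregate fluorescence above about 70%, also judged a hit by eye on the cell image, limit read from the data, passing the limit was not always enough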;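 further: cells exposed to compound for three days before fixation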
SKBR3 24h inh = SK-BR-3 proliferation inhibitors, primary screen, cell-based, human, 24 h. SK-BR-3 viability, CellTiter-Glo ATP luminescence; active compounds read low. viability, % at 10 µM. hit rate 0.47% among 41,000. AID 847, 2007;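 active means viability at or below the median of all test compounds minus 3 SD, in both replicates if run twice, cut at about 45% in these data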;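 further: 100% = median untreated cell wells and 0% = median positive control drug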
Her2 expr inh = inhibitors of Her2 protein expression, primary screen, SKBR-3 cells, AlphaScreen, 66K library. SKBR-3 HER2 protein level, 18-24 h; active compounds read low. Receptor tyrosine-protein kinase erbB-2 (Homo sapiens), P04626. hit rate 0.69% among 65,000. HER2 level % of control, % at 10 µM;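 active means HER2 level under 5% of the carrier-only control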;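 further: 100% = DMSO carrier and 0% = 500 nM PU-H71 HSP90 inhibitor; lower value means stronger loss of Her2 protein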
The depositor's hits bear a star; ? = inconclusive; · = no result given. Sampled rows, rich in hits. Any-hit rate of the full collection: about 0.97%.

SMILES	mHtt clearance	SKBR3 24h inh	Her2 expr inh
COc1ccc(OCCn2c(NC(=O)c3ccco3)nc3ccccc32)cc1	·	89	59
CCOC(=O)COc1ccc(S(=O)(=O)N2CCN(c3ccccc3F)CC2)cc1	82*	99	108
CCN(CC)CC(=O)Nc1c(C)cc(C)cc1C	·	97	·
CC(C)OC(=O)c1c(F)c(F)c(N2CCOCC2)c(F)c1F	36	·	101
CCN(CCNC(=O)C1CCN(Cc2nc(-c3cccc(Cl)c3)oc2C)CC1)c1ccccc1	·	·	-13*
O=C(CSc1nnc(-c2ccc(Cl)cc2)o1)N1CCN(c2ccccc2)CC1	·	87	72
Cc1ccc(NC(=O)CSc2nnc(Cn3c(=O)sc4ccccc43)n2C)cc1Cl	·	·	65
S=C1NCCOCCOCCOCCOCCNC(=S)NCCOCCOCCOCCOCCN1	78*	·	·
Cc1cccc(/C=N\NC(=O)c2csnn2)c1	2	·	·
Cc1cc(-c2cc(N)n(-c3ccccc3)n2)c(C)n1C1CCCC1	·	43*	57
COc1ccc(Cl)cc1C(=O)N1CCN(c2ccccn2)CC1	1	·	·
O=C1NC2=C(C(=O)CCC2)C(c2ccc3ncccc3c2)N1 (configuration not stated)	·	·	144
CS(=O)(=O)N(CC(=O)N1CCCC1)c1ccc(OCc2ccccc2)cc1	78*	112	105
CC(C)(C)NC(=O)CSc1nc(O)cc(=O)n1-c1ccccc1F	·	98	83
Cc1cc(-c2nnco2)c(C)n1-c1ccc(F)cc1	·	84	4.7*
COCCN(CCOC)S(=O)(=O)c1ccc(C(=O)Nc2nnc(C3CC3)o2)cc1	2	82	117
FC(F)(F)c1cc(-c2ccccc2)nc(N2CCCCCC2)n1	19	86	71
CNC(=O)N(C1=NCC(C)(C)S1)c1ccc(F)c(Cl)c1	-3	·	67
Cc1cc(Cl)c(S(=O)(=O)N2CCCCCC2)cc1OCC(N)=O	-37	·	124
O=C1c2ccccc2NC(c2ccco2)N1O (configuration not stated)	-9	·	91
O=C(CCN1CCN(c2ccccc2F)CC1)c1ccc(Br)cc1	-31	·	-16*
COc1ccccc1CNC(=O)c1ccccc1N(C)S(C)(=O)=O	2	·	·
CCCCOC(=O)n1c(=O)oc2cc(S(=O)(=O)N3CCCCC3)ccc21	72*	79	78
COc1ccc(N(C(=O)Cc2cccs2)C(C(=O)NC2CCCCC2)c2cccn2C)cc1OC (configuration not stated)	94*	·	·
O=C(N/N=C/c1ccccn1)c1ccco1	-12	·	·
SMILES	mHtt clearance	SKBR3 24h inh	Her2 expr inh
COC(=O)c1ccc(NC(=O)C23CCC(C)(C(=O)O2)C3(C)C)cc1 (configuration not stated)	·	82	111
COc1ccc(S(=O)(=O)Nc2nc3n(n2)C(c2ccc(Cl)cc2)CC(=O)N3)cc1 (configuration not stated)	29	·	·
CCOC(=O)CNC(=O)CSc1ncnc2c1cnn2Cc1ccccc1	·	131	-18*
CCOC(=O)N1CCN(CC(=O)Nc2ccc(OC)cc2)CC1	-12	·	87
COC(=O)c1ccccc1NC(=O)c1cnn2c(C(F)F)cc(C3CC3)nc12	76*	83	110
CCc1nnc(NC(=O)C2CCCN2S(=O)(=O)c2ccc(F)cc2)s1 (configuration not stated)	10	83	113
CCOc1ccc(-c2nnn(CC(=O)Nc3cc(OC)ccc3OC)n2)cc1OCC	·	88	90
CCCc1sc(N/N=C/c2ccccn2)nc1-c1ccc(F)cc1	82*	·	·
CCOc1ccccc1NC(=O)CCSc1nc2n[nH]c(C)c2c(=N)n1-c1ccccc1Cl	·	·	18
Cc1nc(NC(=O)c2ccco2)sc1C(=O)Nc1ccc(Br)cc1	·	·	-3.0*
COc1cc(S(=O)(=O)N2CCN(c3ccccc3F)CC2)ccc1Cl	·	89	72
CCCCn1nc(-c2ccccc2)c2nc3ccccc3nc21	74*	·	·
Cn1c(NCC(O)c2ccccc2)nc2c1c(=O)n(Cc1ccc(Cl)c(Cl)c1)c(=O)n2C (configuration not stated)	-71	83	49
O=C(CSc1ccc2nnc(-c3ccccc3)n2n1)NCc1ccc2c(c1)OCO2	-8	·	·
CCC(C)C(NC(=O)C(C)NC(=O)CNC(=O)CNC(=O)OCc1ccccc1)C(=O)OC (configuration not stated)	23	·	·
c1ccc(CNC2=NCCC2)nc1	·	·	-27*
O=C(c1ccc(Cl)cc1)c1cnc2ccccn12	2	·	·
CCC1C2CN(C(C)=O)CC=C2C(C#N)=C(N)C1(C#N)C#N (configuration not stated)	?	·	110
COC(=O)c1ccccc1NC(=O)CN1CCC(NC(=O)c2ccc(C)cc2)CC1	-5	·	94
Cn1c(C(C#N)C(=O)Cc2cccc3ccccc23)nc2ccccc21 (configuration not stated)	·	84	79
Cc1nc2c(-c3ccc(F)cc3)c(C)nn2c(C)c1CCC(=O)N1CCC(Cc2ccccc2)CC1	-13	·	·
